For 65 compounds, activity remaining (% of control) results are on record in PubChem BioAssay AID436 (Emory University Molecular Libraries Screening Center, 2006).

Each structure is given as a SMILES string. Screen size: about 72,000 compounds; about 350 (0.49%) were called active. For the sample, actives were picked, then their nearest neighbours and some compounds at random. Unmarked numbers belong to inactive results.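 The calls were made as follows: active = activity remaining at or below 50% of control, provided the compound also passes the data quality filters; inactive = the rest, including low values that fail the filters.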

The target in the test is Ubiquitin carboxyl-terminal hydrolase BAP1 (Homo sapiens) (UniProt Q92560). Kind of test: inhibitors of BAP1 deubiquitinase, primary screen, biochemical, Ub-AMC fluorescence, kinetic (AID 436).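 Also: 100% = DMSO wells rate and 0% = substrate alone blank rate.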 The note with it: recombinant BAP1, Ub-AMC hydrolysis fluorescence kinetic; at 20 µM; stronger effect = lower value.
Chain of Ubiquitin carboxyl-terminal hydrolase BAP1 (Homo sapiens) (Q92560 whole entry, looked up): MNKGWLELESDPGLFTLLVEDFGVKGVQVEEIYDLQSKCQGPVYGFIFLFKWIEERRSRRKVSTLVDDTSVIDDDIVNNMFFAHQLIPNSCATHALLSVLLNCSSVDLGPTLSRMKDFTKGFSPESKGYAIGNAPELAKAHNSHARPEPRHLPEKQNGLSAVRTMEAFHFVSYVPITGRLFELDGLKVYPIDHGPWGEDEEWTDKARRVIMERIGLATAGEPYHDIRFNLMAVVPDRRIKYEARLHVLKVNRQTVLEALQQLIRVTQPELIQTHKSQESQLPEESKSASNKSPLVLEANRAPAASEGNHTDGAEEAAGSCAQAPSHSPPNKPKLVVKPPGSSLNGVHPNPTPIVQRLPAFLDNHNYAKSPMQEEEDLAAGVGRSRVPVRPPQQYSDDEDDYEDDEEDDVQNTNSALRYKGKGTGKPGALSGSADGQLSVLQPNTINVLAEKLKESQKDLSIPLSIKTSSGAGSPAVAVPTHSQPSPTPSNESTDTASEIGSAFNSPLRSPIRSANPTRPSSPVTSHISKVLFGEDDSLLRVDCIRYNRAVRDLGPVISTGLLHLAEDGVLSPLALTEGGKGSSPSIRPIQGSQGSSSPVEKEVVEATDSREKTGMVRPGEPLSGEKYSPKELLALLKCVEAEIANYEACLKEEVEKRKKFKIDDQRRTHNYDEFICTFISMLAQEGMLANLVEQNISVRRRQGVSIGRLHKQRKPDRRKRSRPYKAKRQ
In the case of `COc1cc(C2CC(=O)Nc3c2cc(Br)c2ccccc32)cc(Br)c1OC` (stereo not given), the activity remaining (% of control) is 57.5%.

Consider `O=C(CSc1nc2sc3c(c2c(=O)[nH]1)CCCC3)NCc1ccccn1`, for which the activity remaining (% of control) was 170%.

In the case of `CCOC(=O)C(=O)N1c2ccccc2C(C)(c2ccccc2)CC1(C)C` (stereo not given), the activity remaining (% of control) was 108%.

On to `N#Cc1c(NC(=O)CCCN2C(=O)c3ccccc3C2=O)oc(-c2ccccc2)c1-c1ccccc1`, for which the activity remaining (% of control) was 56.8%.

On to `CCOC(=O)c1sc(NC(=O)c2cc(Cl)ccc2[N+](=O)[O-])nc1C`, for which the activity remaining (% of control) is 56.8%.

Turning to `Cc1nnc2sc(-c3ccco3)nn12`, the activity remaining (% of control) is 63.2%.

As to `O=C(Nc1ccc(-c2cn3ccccc3n2)cc1)c1ccc(Br)cc1`, the activity remaining (% of control) is 63.1%.

Regarding `Cc1ccccc1C(=O)Nc1ccc(C(=O)Nc2cccc(C(F)(F)F)c2)cc1`, the activity remaining (% of control) is 194%.

With `COc1ccccc1NS(=O)(=O)c1cc(C(=O)c2ccc(Br)cc2)ccc1C`, the activity remaining (% of control) is 78.7%.

Regarding `O=C(O)CCCC(=O)NC1=NCCS1`, the activity remaining (% of control) is 91.1%.

Regarding `COc1ccc(OC)c(NC(=O)c2cc(Cl)ccc2[N+](=O)[O-])c1`, the activity remaining (% of control) was 90.2%.

For the compound `Cn1c(C(C)(O)C(O)(c2ccccc2)c2ccccc2)nc2ccccc21` (stereo not given), the activity remaining (% of control) was 90.5%.

Take `CCCOC(=O)c1cccc(NC(=O)COc2cccc(Cl)c2)c1`: the activity remaining (% of control) is 91.3%.

Turning to `CCOc1ccccc1NC(=O)c1c(NC(=O)c2cccs2)sc2c1CCC(C)C2` (stereo not given), the activity remaining (% of control) was 92.6%.

Consider `CC1=C(C(=O)OCCc2ccccc2)C(c2ccc([N+](=O)[O-])cc2)NC(=O)N1C` (stereo not given), for which the activity remaining (% of control) is 72.8%.

Take `C[n+]1ccccc1C=Cc1ccccc1`: the activity remaining (% of control) is 120%.

`CCc1ccc2oc(-c3cccc(NC(=O)c4ccccc4Br)c3)nc2c1`: the activity remaining (% of control) was 56.4%.

Consider `COc1cccc(NS(=O)(=O)c2ccc3[nH]cc(C(=O)NCCCOC(C)C)c(=O)c3c2)c1`, for which the activity remaining (% of control) is 79.5%.

Turning to `Cc1cccc(C)c1OCC(O)CN1CCCCC1` (stereo not given), the activity remaining (% of control) is 59.4%.

Take `Cc1ccc(S(=O)(=O)NCCN=Cc2ccc3c(c2)OCO3)cc1`: the activity remaining (% of control) is 99.1%.

On to `CCOc1ccc(C(=O)Nc2cccc(C(=O)Nc3cccc4ccccc34)c2)cc1[N+](=O)[O-]`, for which the activity remaining (% of control) was 71.1%.

In the case of `COc1ccc(-n2nc3cc(C)c(NC(=O)c4ccc(Br)o4)cc3n2)cc1`, the activity remaining (% of control) is 63%.

Take `COc1ccc(C=Nc2sc(C)c(C)c2C#N)cc1`: the activity remaining (% of control) was 103%.

Consider `COc1ccc(C(=O)Nc2ccc3oc(-c4ccc(C)cc4)nc3c2)cc1[N+](=O)[O-]`, for which the activity remaining (% of control) was 77%.

For `Cc1cccc(C(C)C)c1NC(=O)c1ccco1`, the activity remaining (% of control) is 233%.

In the case of `O=C(Nc1ccccc1F)c1ccc([N+](=O)[O-])cc1Cl`, the activity remaining (% of control) is 205%.

On to `CCOC(=O)c1c(C)oc2ccc(N(C(=O)c3ccccc3)S(=O)(=O)c3ccc(Cl)c([N+](=O)[O-])c3)cc12`, for which the activity remaining (% of control) was 71%.

Regarding `COc1ccc(C(=O)Nc2cccc(C)n2)cc1[N+](=O)[O-]`, the activity remaining (% of control) was 80.8%.

As to `Cc1nc(-c2ccc(NC(=O)c3cccc(Br)c3)cc2)cs1`, the activity remaining (% of control) is 162%.

Consider `CNc1nonc1C(=O)O`, for which the activity remaining (% of control) was 154%.

For the compound `O=C(Cc1cccc2ccccc12)Nc1ccccc1-c1nc2ccccc2s1`, the activity remaining (% of control) was 75.2%.

In the case of `O=C(NCc1ccccc1)c1nn2c(C(F)(F)F)cc(-c3ccccc3)nc2c1Br`, the activity remaining (% of control) is 70%.

For `COc1cccc(NC(=O)c2ccc(N(Cc3ccccc3)S(C)(=O)=O)cc2)c1`, the activity remaining (% of control) is 89.5%.

Consider `CCOC(=O)C1C(=O)C=C(C=Cc2cccs2)CC1c1ccccc1` (stereo not given), for which the activity remaining (% of control) was 107%.

In the case of `Cc1ccc(OCC(=O)Nc2ccc(C)c(Cl)c2)cc1C`, the activity remaining (% of control) was 81.6%.

For `COc1cc(NC(=O)COc2ccccc2)c(OC)cc1Cl`, the activity remaining (% of control) is 141%.

For `O=C(Oc1ccc2ccccc2c1Br)c1ccncc1`, the activity remaining (% of control) was 56.6%.

On to `CCCCOc1ccc(C(=O)Nc2nc3ccc4nc(C)sc4c3s2)cc1`, for which the activity remaining (% of control) is 167%.

For `CC(C)(C)C(=O)Nc1ccc(C(=O)Nc2ccc(Sc3ccc([N+](=O)[O-])cc3)cc2)cc1`, the activity remaining (% of control) was 57.4%.

As to `CCCCNC(=O)c1c[nH]c2ccc(S(=O)(=O)Nc3ccc(OCC)cc3)cc2c1=O`, the activity remaining (% of control) was 32.9% (active).

Regarding `O=c1c2ccccc2nc(CSc2nnnn2-c2ccccc2)n1-c1ccccc1`, the activity remaining (% of control) was 37.5% (active).

With `CCn1c(N2CCCC2)nc2c1c(=O)n(C)c(=O)n2C`, the activity remaining (% of control) is 117%.

As for `CCOc1c([N+](=O)[O-])c(=O)oc2ccccc12`, the activity remaining (% of control) was 111%.

Regarding `COc1ccc(NC(=O)c2cc3ccccc3oc2=O)cc1Cl`, the activity remaining (% of control) was 75.5%.

`O=C(Cn1c(=O)sc2ccccc21)Nc1nc2c(s1)CCCC2`: the activity remaining (% of control) is 79.8%.

Regarding `Cc1cc(Br)ccc1N1C(=O)C2CCCCC2C1=O` (stereo not given), the activity remaining (% of control) is 93.8%.

On to `Cn1c(=N)n(CC(=O)c2ccco2)c2ccccc21`, for which the activity remaining (% of control) is 76.8%.

For `Fc1ccc2nc(Nc3nc4c(s3)CCCC4)sc2c1`, the activity remaining (% of control) was 43.8% (active).

For `COc1ccc2cc(C(=O)Nc3cccc(C(F)(F)F)c3)c(=N)oc2c1`, the activity remaining (% of control) was 72.3%.

Regarding `CC(=O)NC(=O)c1cc2cc(Cl)ccc2oc1=Nc1ccc(C#N)cc1`, the activity remaining (% of control) is 84.2%.

Take `COC(=O)c1ccc(C(=O)Nc2cccc3c2C(=O)c2ccccc2C3=O)cc1`: the activity remaining (% of control) is 177%.

As for `O=C(c1ccccc1)N1CCN(c2ccc([N+](=O)[O-])cc2F)CC1`, the activity remaining (% of control) is 64.8%.

With `O=c1[nH]nc(SCc2ccc(Cl)cc2)c(=O)[nH]1`, the activity remaining (% of control) is 64.4%.

Turning to `Cn1c(=N)n(CC(O)c2cccs2)c2ccccc21` (stereo not given), the activity remaining (% of control) was 85.6%.

Consider `CCc1ccc(OC(=O)c2cc3cc(Br)ccc3oc2=O)cc1`, for which the activity remaining (% of control) is 80.8%.

In the case of `NC(=O)c1c(NC(=O)c2ccc(Oc3ccccc3)cc2)sc2c1CCCCC2`, the activity remaining (% of control) was 77.2%.

As for `Cc1ccc(S(=O)(=O)Nc2cccc(F)c2)cc1C(=O)O`, the activity remaining (% of control) is 98.5%.

Turning to `Nc1nnc(-c2ccccc2SCc2ccc(F)cc2)s1`, the activity remaining (% of control) was 68.2%.

In the case of `O=C(O)CCC(=O)Nc1ccc([N+](=O)[O-])cc1`, the activity remaining (% of control) was 64.9%.

Turning to `O=C1CSC(c2ccc([N+](=O)[O-])cc2)N1c1ccc(Br)cc1` (stereo not given), the activity remaining (% of control) is 83.1%.

For `CCCOc1ccc(C(=O)Nc2c(C)ccc3nsnc23)cc1`, the activity remaining (% of control) is 203%.

For the compound `O=C(Nc1cccnc1)c1ccc(Cl)c([N+](=O)[O-])c1`, the activity remaining (% of control) is 66%.

Regarding `CCOc1ccc(C(=O)Nc2ccc3c(c2)oc2ccccc23)cc1`, the activity remaining (% of control) was 144%.

Turning to `CCOC(=O)c1ccc2nc(C34CC5CC(CC(C5)C3)C4)ccc2c1`, the activity remaining (% of control) is 126%.

On to `CC(C)(C)n1nnnc1C(c1cccs1)N(Cc1cccnc1)CC1CCCO1` (stereo not given), for which the activity remaining (% of control) is 80.9%.
